Laboratory results published in ChEMBL document CHEMBL3988442, “University of Dundee, Small-Polar-MMV Screening Library” (2021).
For some assays here: Results with a measured potency or affinity are listed apart.

Columns and labels:
Set-up in all cases: scale not given: direction of the effect not stated beside the values
[1] = target: Protein translocase subunit SecA (Escherichia coli (strain K12)) (UniProt P10408); assay: Assay to Identify E. coli SecA ATPase Inhibitors; type: functional; settings: 30 µM
Chain of Protein translocase subunit SecA (Escherichia coli (strain K12)) (P10408 whole entry): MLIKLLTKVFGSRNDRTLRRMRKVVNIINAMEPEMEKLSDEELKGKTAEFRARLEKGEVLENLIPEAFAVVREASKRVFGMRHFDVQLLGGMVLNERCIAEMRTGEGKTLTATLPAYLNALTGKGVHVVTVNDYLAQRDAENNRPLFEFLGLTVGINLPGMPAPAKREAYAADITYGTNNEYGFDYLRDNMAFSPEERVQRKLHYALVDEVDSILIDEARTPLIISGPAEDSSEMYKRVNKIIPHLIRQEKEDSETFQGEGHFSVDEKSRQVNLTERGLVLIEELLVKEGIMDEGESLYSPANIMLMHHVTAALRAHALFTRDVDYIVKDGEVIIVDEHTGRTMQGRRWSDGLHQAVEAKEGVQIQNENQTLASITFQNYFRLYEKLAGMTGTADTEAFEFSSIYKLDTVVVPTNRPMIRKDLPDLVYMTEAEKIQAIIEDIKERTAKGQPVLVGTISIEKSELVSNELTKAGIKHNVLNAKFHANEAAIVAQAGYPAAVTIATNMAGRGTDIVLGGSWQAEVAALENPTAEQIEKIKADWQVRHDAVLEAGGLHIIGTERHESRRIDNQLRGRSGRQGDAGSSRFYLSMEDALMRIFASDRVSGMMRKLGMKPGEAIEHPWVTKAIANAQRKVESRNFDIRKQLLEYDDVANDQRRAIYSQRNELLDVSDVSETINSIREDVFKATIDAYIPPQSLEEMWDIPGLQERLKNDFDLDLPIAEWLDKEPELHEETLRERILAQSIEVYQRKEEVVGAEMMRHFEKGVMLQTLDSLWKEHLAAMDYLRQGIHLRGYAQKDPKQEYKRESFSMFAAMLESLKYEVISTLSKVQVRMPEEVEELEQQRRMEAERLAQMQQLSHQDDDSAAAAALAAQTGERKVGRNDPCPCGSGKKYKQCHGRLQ

[2] = target: T1, Ubiquitin-activating enzyme e1, putative (Leishmania donovani (strain BPK282A1)) (UniProt E9BSI1); assay: Leishmania donovani Ubiquitin Activating Enzyme (LdE1); type: functional; settings: 30 µM
T1 sequence (whole entry): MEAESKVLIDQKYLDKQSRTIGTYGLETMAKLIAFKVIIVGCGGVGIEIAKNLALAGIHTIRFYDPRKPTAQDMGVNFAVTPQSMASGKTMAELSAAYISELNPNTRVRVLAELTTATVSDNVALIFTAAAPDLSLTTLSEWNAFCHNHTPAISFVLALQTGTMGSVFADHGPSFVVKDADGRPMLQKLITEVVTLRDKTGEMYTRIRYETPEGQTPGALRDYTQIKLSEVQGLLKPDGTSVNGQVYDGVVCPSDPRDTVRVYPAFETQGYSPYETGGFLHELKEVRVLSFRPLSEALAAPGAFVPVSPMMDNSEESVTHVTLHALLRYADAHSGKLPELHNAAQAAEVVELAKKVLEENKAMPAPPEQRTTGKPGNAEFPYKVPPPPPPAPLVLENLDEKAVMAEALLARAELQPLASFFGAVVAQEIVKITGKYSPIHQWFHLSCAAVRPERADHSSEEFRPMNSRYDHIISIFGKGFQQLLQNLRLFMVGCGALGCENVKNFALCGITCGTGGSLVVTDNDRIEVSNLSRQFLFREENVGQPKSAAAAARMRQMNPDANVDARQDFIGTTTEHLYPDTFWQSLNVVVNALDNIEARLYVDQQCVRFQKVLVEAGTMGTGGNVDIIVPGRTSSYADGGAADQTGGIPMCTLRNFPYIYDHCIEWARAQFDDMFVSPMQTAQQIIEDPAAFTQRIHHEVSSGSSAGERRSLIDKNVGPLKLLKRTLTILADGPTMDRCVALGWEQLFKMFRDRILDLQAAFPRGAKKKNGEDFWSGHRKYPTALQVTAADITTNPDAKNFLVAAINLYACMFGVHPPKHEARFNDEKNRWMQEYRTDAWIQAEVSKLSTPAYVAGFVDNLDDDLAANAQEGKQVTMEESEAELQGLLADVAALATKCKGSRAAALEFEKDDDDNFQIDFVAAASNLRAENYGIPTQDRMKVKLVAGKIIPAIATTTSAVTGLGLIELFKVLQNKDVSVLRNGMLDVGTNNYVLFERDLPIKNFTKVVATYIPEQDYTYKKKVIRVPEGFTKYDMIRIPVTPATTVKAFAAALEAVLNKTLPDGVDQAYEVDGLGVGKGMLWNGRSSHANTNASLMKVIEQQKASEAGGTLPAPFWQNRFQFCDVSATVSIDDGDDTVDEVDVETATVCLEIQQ

[3] = target: AMP-activated protein kinase, AMPK (Homo sapiens) (UniProt P54646+O43741+P54619+Q9UGJ0+Q9Y478+Q13131+Q9UGI9); assay: AMP-dependent Kinase enzyme assay. An in vitro enzyme assay that detects ADP turnover that is directly proportional to AMPK activity. This uses naive AMPK that is activated during the assay with MK-8722; type: functional; settings: 30 µM
[4] = target: Sialic acid-binding Ig-like lectin 9 (Homo sapiens) (UniProt Q9Y336); assay: Hs-Siglec9 ALPHAscreen SOP 20170721; settings: 10 µM
Chain of Sialic acid-binding Ig-like lectin 9 (Homo sapiens) (Q9Y336 whole entry): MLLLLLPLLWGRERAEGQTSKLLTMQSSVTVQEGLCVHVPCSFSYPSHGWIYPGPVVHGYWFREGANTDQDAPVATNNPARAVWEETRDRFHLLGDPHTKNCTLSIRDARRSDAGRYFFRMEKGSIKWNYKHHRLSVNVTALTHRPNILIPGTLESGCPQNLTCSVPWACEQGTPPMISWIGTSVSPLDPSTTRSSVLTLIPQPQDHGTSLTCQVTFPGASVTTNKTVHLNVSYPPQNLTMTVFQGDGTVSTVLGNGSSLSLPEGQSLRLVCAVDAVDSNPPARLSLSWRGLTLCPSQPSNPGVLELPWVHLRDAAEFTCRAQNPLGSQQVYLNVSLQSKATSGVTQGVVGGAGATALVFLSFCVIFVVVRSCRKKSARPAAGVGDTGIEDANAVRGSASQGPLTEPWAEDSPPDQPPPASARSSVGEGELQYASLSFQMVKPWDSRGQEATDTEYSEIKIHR

[5] = tested on: Trypanosoma cruzi; assay: Trypanosoma cruzi phosphomannomutase and mannose-1-phosphate guanylyltransferase assay; type: functional; settings: 10 µM
[6] = target: T2, Arginase-2, mitochondrial (Homo sapiens) (UniProt P78540); assay: in vitro enzyme assay to detect the production of urea directly proportional to the activity of Arginase II; type: functional; settings: 33.3 µM; also: in the data most compounds retested in dose-response had high values
T2 sequence (whole entry): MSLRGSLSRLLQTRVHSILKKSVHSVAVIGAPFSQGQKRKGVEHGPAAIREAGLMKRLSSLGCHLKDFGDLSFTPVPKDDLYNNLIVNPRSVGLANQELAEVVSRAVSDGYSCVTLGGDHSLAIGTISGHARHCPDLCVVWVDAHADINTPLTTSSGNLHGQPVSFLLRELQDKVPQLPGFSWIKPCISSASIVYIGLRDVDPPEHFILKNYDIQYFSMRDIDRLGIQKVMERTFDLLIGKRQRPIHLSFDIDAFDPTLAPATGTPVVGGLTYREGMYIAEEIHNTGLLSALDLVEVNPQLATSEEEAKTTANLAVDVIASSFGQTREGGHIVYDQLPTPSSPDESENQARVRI

[7] = target: T3, Proteasome subunit beta (Trypanosoma cruzi) (UniProt O96673); assay: Trypanosoma cruzi proteasome chymotrypsin-like activity (TcProtChymo) assay.; also: in the data most compounds retested in dose-response had high values; type: functional; settings: 9.37 µM
T3 sequence (whole entry): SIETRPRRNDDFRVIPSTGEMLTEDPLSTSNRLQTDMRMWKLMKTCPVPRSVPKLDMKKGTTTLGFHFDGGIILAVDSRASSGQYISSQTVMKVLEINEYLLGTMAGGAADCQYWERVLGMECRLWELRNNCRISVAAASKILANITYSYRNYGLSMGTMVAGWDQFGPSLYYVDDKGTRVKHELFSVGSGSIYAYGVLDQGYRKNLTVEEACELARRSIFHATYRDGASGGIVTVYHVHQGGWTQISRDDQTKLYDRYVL

[8] = species: Homo sapiens; assay: To identify inhibition of the IFN signalling (Jak-Stat) pathway via expression of an eGFP reporter gene under the control of an IFN-stimulated response element (ISRE) containing MxA promoter.; type: functional; settings: 30 µM
[9] = target: T4, Tyrosyl-tRNA synthetase, putative (Trypanosoma cruzi (strain CL Brener)) (UniProt Q4DSP6); assay: Trypanosoma cruzi tyrosyl tRNA synthetase (TcYRS) _High Tyrosine SOP; type: functional; settings: 30 µM; also: in the data most compounds retested in dose-response had high values
T4 sequence (whole entry): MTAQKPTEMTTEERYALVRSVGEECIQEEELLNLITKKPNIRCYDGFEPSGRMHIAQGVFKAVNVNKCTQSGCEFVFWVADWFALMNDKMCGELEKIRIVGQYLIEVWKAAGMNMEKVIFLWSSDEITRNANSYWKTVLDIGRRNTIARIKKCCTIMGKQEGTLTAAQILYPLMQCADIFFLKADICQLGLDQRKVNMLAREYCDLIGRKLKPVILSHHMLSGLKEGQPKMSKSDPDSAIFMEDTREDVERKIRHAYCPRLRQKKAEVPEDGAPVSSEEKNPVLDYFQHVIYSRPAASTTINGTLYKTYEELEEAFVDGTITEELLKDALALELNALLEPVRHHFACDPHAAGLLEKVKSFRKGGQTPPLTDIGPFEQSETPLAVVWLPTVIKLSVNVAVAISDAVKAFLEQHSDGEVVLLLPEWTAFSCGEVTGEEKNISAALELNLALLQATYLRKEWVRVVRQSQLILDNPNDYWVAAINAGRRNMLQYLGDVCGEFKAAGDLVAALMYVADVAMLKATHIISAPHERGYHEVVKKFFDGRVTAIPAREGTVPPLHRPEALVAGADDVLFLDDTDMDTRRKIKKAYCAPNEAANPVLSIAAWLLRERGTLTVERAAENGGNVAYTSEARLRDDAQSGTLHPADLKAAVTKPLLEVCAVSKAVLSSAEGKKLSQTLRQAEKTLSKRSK

[10] = target: T4, Tyrosyl-tRNA synthetase, putative (Trypanosoma cruzi (strain CL Brener)); assay: Trypanosoma cruzi tyrosyl tRNA synthetase (TcYRS) SOP; type: functional; settings: 30 µM
[11] = target: Chromo domain-containing protein 1 (Saccharomyces cerevisiae (strain ATCC 204508 / S288c) (Baker's yeast)) (UniProt P32657); assay: ScCHD-1 Enzyme Inhibition Assay; type: functional; settings: 30 µM; also: in the data most compounds retested in dose-response had high values
Chain of Chromo domain-containing protein 1 (Saccharomyces cerevisiae (strain ATCC 204508 / S288c) (Baker's yeast)) (P32657 whole entry, the tested form may be a part): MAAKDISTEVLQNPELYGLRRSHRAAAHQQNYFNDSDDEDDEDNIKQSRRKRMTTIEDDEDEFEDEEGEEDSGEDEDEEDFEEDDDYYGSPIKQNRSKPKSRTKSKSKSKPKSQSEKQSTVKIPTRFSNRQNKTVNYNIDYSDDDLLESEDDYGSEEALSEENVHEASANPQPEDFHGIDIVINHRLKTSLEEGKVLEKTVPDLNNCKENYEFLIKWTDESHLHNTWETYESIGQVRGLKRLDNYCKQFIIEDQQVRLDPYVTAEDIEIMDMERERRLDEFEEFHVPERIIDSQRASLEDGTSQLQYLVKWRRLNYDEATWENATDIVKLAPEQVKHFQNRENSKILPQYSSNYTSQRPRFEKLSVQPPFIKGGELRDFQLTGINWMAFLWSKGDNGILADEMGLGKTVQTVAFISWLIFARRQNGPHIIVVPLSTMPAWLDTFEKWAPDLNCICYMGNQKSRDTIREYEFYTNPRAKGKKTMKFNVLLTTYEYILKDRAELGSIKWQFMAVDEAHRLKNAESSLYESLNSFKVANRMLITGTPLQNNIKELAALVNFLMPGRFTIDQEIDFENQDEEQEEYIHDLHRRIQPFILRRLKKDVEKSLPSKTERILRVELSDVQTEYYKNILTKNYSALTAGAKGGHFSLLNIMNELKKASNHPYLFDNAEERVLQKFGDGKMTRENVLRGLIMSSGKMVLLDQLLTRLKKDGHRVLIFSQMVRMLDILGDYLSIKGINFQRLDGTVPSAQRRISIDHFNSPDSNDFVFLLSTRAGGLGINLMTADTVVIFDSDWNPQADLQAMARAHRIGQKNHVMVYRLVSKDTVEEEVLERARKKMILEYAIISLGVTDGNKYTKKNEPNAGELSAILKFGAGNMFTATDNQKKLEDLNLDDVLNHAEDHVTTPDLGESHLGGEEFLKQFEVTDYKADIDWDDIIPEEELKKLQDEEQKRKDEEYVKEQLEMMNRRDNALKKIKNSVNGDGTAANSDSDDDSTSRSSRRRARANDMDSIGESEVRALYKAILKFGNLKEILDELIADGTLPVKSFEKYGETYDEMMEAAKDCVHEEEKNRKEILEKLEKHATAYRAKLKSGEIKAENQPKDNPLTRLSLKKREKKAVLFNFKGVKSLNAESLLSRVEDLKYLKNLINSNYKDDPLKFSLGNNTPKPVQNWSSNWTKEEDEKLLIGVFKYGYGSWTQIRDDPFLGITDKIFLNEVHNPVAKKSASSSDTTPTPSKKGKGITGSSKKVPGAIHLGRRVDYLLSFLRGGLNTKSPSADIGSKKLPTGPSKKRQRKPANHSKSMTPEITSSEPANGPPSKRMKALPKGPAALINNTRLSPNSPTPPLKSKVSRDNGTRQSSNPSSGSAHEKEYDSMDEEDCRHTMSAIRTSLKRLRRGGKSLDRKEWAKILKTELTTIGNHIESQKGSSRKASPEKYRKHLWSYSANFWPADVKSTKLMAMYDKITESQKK

SMILES | Percent Effect [1] [%] | Percent Effect [2] [%] | Percent Effect [3] [%] | Percent Effect [4] [%] | Percent Effect [5] [%] | Percent Effect [6] [%] | Percent Effect [7] [%] | Percent Effect [8] [%] | Percent Effect [9] [%] | Percent Effect [10] [%] | Percent Effect [11] [%]
Cc1cc(=O)[nH]c(SCC(=O)N(C)CC2Cc3ccccc3CN2C)n1 (configuration not stated) | -6.85 | 5.41 | -2.17 | -6.16 | -0.489 | -0.744 | 5.75 | -12.2 | 6.45 | 8.64 | -4.63
Cc1cnn(CCNCC(O)COc2ccc(Cl)cc2)c1 (configuration not stated) | -3.71 | 10.1 | 0.158 | 12.9 | 3.12 | 0.76 | -1.88 | -3.16 | 3.45 | 8.86 | -2.04
O=C(CN1CCC(c2ccnn2CCO)CC1)NCC1CC1 | -2.3 | 17.7 | -5.47 | 0.194 | 2.36 | 0.76 | 6.96 | -2.19 | 8.37 | 29.1 | -5.59
c1nc2c(c(C3CC3)n1)CCN(CC1CCOC1)CC2 (configuration not stated) | -4.07 | 8.11 | 3.6 | -7.53 | 8.31 | 3.5 | 20.7 | 7.05 | 5.41 | 15.4 | -0.123
CCOC(=O)N1CCN(c2nc(NC)c3ccccc3n2)CC1 | -3.25 | 4 | -1.05 | 9.22 | 4.52 | -5.46 | 6.1 | 3.01 | 1.06 | 5.13 | -1.69
COc1ccc(Nc2nc3c(C)nn(C)c3c(=O)n2C)c(OC)c1 | -1.13 | 15.6 | -2.05 | 14.5 | 6.79 | -12.4 | 10.3 | 0.301 | 8.6 | 18.5 | -5.3
Cc1nnc2n1CCN(Cc1csc(-c3ccc(F)cc3)n1)C2 | -4.19 | 5.41 | -2.56 | 4.19 | 8.26 | -4.62 | 5.75 | 4.35 | 3.96 | 15.8 | -6.22
Cn1ccnc1-c1cccc(NC(=O)NCCN2CCOCC2)c1 | -4.99 | 15.3 | -5.8 | 16.5 | 4.57 | 16.3 | 10.9 | 9.44 | 5.26 | 10.3 | -4.33
Cn1cnnc1C1CCCN(C(=O)c2ccccc2Cl)C1 (configuration not stated) | -3.26 | 18.2 | -0.796 | -3.37 | 1.67 | 0.632 | 5.74 | 6.09 | 11.4 | 25.9 | -17.8
O=C(NCCCc1ccncc1)C1CCCN(Cc2ccco2)C1 (configuration not stated) | -4.69 | 5.33 | 3.79 | -5.72 | -10.8 | 1.04 | 17.6 | 29.8 | -1.64 | 6.17 | -7.2
Cc1n[nH]c(C)c1NC(=O)CN1CCOC(Cn2cccn2)C1 (configuration not stated) | -4.71 | 2.6 | 7.29 | -4.25 | 6.95 | -4 | 8.16 | 10.5 | 3.81 | 9.41 | -16.3
Cc1cc(C)n(-c2cc(N3CCN(C(=O)C(C)(C)C)CC3)nc(C)n2)n1 | -2.73 | 5.33 | -1.22 | 6.39 | 2.04 | 14.1 | 3.31 | 26.8 | 0.546 | 3.7 | -5.38
O=C1CC(c2ccccc2)c2c(n3ccsc3nc2=O)N1 (configuration not stated) | -4.74 | 17.3 | -7.29 | 1.39 | 2.16 | -6.87 | 13.3 | 5.81 | 5.29 | 15.4 | -7.95
CC(O)CN1CCC(CNCc2cccc(C(N)=O)c2)CC1 (configuration not stated) | -1.81 | 18.9 | -22.5 | 11 | 3.11 | -6.01 | 6.67 | 10.6 | 8.37 | 16.1 | -10
c1cncc(-c2ccc3c(c2)C2(CC3)CCN(c3nncs3)CC2)c1 | -0.421 | 0 | 3.46 | 8.96 | 5.56 | 1.6 | 14.5 | 47.4 | 14.6 | 8.64 | 2.02
COc1cccc(CN(C)Cc2cccc(C#N)c2)c1OC | -2.4 | 10.8 | -3.58 | 5.68 | 5.08 | 23.3 | 8.88 | 7.86 | 1.98 | -1.22 | -6.76
O=C(C[C@@H]1COC[C@H]2CN(Cc3ccc(F)cc3)C[C@@H]12)N1CCOCC1 | -9.06 | 17.3 | -1.45 | -0.881 | -3.73 | -10.4 | 7.58 | 7.29 | -2.12 | -5.13 | -10.9
CCCc1n[nH]c(C2CN(CCn3cccn3)CCO2)n1 (configuration not stated) | -6.25 | -4.17 | -1.07 | -3.33 | 2.04 | 2.21 | 11.9 | -12.6 | 2.1 | 0 | -1.2
Cc1cc(C2CCCN2CC(=O)N(CCC#N)c2ccccc2F)on1 (configuration not stated) | -2.04 | 10.8 | -3.15 | 8.81 | 4.18 | -4.99 | 19.4 | 8.68 | 3.96 | 23.2 | -6.79
CCOC(=O)CN1CCC(C(=O)c2cc(F)ccc2F)CC1 | -9.27 | -5.26 | -10.9 | 11.4 | 12.4 | -1.53 | 4.01 | 2.26 | 5.39 | 7.32 | -11.5
CN(C)c1ccc(CC(=O)N[C@@H]2CCNC[C@H]2O)cc1 | -6.67 | 5.41 | -14.5 | 7.45 | 2.05 | 0.744 | -1.46 | -17.6 | 7.53 | 11.1 | -2.77
COc1ccc(Cc2cccc(C3CCN(C)CC3)n2)cc1 | -2.99 | -55.4 | 8.96 | 9.53 | -0.395 | -1.62 | 6.55 | 2.93 | 5.38 | 1.3 | 1.29
